Assay [1] has as its target Ribosomal protein S6 kinase beta-1 (Homo sapiens) (UniProt P23443). The conditions noted are these: at 1 µM.
Assay [2] shares this target. As to conditions: at 10 µM.
For assay [3], the target named is T1, Serine/threonine-protein kinase NLK (Homo sapiens) (UniProt Q9UBE8).
T1 sequence (whole entry): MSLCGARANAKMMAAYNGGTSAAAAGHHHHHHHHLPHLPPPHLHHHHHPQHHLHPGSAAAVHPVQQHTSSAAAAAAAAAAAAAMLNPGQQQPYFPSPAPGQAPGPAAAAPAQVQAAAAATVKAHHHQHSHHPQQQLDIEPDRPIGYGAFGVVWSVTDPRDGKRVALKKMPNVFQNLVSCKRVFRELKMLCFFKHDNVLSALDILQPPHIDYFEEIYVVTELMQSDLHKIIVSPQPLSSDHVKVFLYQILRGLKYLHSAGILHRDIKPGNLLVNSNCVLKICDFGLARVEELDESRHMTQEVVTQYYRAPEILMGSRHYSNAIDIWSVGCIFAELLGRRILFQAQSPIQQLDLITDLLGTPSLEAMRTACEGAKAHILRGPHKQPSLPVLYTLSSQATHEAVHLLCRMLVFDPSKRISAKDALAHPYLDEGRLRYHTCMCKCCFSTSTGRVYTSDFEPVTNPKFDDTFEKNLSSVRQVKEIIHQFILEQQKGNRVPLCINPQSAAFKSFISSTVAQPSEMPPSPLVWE
The conditions noted are these: at 1 µM.

Assay [4] concerns the target T1, Serine/threonine-protein kinase NLK (Homo sapiens). The conditions noted are these: at 10 µM.
Assay [5] has as its target Serine/threonine-protein kinase PAK 2 (Homo sapiens) (UniProt Q13177). The conditions noted are these: at 1 µM.
For assay [6] the target is unchanged. The conditions noted are these: at 10 µM.
The target in assay [7] is Serine/threonine-protein kinase PAK 4 (Homo sapiens) (UniProt O96013). As to conditions: at 1 µM.
The target is the same in assay [8]. The conditions noted are these: at 10 µM.
Assay [9] has as its target Serine/threonine-protein kinase PAK 5 (Homo sapiens) (UniProt Q9P286). The conditions noted are these: at 1 µM.
Assay [10] has the same target. The conditions noted are these: at 10 µM.
Assay [11] addresses PAS domain-containing serine/threonine-protein kinase (Homo sapiens) (UniProt Q96RG2). As to conditions: at 10 µM.
The target in assay [12] is Activated CDC42 kinase 1 (Homo sapiens) (UniProt Q07912). As to conditions: at 1 µM.
Assay [13] shares this target. As to conditions: at 10 µM.
The target in assay [14] is ALK tyrosine kinase receptor (Homo sapiens) (UniProt Q9UM73). The conditions noted are these: at 1 µM.
Assay [15] has as its target Serine/threonine-protein kinase Nek7 (Homo sapiens) (UniProt Q8TDX7). As to conditions: at 1 µM.
The target is the same in assay [16]. As to conditions: at 10 µM.
Assay [17] has as its target Serine/threonine-protein kinase PAK 6 (Homo sapiens) (UniProt Q9NQU5). The conditions noted are these: at 1 µM.
Assay [18] has the same target. The conditions noted are these: at 10 µM.
The target in assay [19] is Serine/threonine-protein kinase Nek6 (Homo sapiens) (UniProt Q9HC98). As to conditions: at 1 µM.
For assay [20] the target is unchanged. The conditions noted are these: at 10 µM.

Each structure is given as a SMILES string.

PAS domain-containing serine/threonine-protein kinase (Homo sapiens), sequence (Q96RG2 whole entry, the tested form may be a part): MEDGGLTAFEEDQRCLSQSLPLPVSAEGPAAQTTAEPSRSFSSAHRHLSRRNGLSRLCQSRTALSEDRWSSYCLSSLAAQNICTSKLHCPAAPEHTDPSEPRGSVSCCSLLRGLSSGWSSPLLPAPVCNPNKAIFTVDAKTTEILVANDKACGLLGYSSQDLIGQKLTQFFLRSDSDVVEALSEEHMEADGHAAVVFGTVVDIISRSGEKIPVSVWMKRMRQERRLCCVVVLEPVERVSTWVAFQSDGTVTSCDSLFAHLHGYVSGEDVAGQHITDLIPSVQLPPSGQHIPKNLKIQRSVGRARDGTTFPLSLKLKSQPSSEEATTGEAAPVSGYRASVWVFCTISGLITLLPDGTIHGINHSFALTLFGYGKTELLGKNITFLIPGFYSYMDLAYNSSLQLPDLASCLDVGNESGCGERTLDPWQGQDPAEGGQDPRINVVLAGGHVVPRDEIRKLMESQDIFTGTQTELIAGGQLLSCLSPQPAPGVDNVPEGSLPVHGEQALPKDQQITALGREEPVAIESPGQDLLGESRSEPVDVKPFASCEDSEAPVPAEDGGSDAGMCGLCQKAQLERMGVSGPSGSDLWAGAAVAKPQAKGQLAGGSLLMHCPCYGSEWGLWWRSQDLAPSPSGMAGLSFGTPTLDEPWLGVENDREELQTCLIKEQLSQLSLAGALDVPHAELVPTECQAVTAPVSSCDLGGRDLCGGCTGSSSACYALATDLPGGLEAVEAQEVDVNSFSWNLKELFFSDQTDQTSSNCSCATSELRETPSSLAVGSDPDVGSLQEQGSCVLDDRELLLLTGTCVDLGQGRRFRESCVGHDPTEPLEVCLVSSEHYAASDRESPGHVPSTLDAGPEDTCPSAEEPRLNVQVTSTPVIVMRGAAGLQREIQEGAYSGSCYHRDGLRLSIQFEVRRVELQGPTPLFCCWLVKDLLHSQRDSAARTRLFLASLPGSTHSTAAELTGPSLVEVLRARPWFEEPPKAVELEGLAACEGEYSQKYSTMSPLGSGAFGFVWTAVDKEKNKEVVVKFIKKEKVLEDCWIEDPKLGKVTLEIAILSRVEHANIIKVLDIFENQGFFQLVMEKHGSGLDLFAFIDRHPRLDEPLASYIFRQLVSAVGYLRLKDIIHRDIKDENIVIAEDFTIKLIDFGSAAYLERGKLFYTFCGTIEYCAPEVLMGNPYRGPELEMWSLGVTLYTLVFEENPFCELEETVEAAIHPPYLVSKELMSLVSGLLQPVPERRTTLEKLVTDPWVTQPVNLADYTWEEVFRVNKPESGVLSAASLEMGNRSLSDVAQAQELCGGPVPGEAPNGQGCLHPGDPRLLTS
ALK tyrosine kinase receptor (Homo sapiens), sequence (Q9UM73 19-1620 limits assumed): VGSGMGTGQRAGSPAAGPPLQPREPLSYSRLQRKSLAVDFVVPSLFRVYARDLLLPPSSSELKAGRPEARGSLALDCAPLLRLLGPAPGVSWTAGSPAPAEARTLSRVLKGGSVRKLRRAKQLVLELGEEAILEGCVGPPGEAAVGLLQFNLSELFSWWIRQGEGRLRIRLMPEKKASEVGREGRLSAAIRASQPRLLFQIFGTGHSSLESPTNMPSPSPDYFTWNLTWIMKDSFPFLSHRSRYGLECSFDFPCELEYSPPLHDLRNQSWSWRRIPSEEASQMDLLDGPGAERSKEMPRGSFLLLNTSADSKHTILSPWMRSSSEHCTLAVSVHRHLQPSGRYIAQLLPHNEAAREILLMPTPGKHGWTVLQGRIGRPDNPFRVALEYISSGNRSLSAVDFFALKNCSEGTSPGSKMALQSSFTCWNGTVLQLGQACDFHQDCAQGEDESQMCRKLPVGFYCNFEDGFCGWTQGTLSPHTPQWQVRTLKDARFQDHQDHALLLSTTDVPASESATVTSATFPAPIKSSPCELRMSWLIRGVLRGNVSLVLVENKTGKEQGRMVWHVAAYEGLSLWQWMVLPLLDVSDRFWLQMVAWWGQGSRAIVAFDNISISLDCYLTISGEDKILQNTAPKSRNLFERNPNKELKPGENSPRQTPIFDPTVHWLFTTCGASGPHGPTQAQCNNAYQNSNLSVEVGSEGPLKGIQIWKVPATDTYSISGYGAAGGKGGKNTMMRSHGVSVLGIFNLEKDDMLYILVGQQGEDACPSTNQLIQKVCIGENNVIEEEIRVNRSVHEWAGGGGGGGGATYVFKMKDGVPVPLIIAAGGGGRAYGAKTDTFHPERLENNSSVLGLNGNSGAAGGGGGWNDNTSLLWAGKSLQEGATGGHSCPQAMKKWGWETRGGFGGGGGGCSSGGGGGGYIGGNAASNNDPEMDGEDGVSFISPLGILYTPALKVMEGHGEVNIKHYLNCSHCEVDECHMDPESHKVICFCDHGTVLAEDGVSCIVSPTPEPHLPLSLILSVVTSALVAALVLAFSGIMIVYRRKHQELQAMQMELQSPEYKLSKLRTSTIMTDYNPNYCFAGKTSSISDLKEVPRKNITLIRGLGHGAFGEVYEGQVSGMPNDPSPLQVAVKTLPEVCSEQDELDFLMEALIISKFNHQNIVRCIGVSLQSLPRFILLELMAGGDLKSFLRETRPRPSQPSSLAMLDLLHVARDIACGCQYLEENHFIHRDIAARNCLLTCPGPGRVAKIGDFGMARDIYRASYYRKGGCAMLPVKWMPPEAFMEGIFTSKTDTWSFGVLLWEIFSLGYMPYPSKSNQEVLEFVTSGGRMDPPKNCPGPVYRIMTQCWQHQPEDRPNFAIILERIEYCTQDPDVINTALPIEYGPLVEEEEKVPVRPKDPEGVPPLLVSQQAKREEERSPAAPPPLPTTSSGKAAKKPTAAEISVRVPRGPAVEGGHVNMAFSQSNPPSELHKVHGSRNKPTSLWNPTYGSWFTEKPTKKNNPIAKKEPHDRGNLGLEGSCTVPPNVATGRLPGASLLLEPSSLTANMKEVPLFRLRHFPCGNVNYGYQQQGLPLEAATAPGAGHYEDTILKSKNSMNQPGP
Activated CDC42 kinase 1 (Homo sapiens), sequence (Q07912 whole entry, looked up): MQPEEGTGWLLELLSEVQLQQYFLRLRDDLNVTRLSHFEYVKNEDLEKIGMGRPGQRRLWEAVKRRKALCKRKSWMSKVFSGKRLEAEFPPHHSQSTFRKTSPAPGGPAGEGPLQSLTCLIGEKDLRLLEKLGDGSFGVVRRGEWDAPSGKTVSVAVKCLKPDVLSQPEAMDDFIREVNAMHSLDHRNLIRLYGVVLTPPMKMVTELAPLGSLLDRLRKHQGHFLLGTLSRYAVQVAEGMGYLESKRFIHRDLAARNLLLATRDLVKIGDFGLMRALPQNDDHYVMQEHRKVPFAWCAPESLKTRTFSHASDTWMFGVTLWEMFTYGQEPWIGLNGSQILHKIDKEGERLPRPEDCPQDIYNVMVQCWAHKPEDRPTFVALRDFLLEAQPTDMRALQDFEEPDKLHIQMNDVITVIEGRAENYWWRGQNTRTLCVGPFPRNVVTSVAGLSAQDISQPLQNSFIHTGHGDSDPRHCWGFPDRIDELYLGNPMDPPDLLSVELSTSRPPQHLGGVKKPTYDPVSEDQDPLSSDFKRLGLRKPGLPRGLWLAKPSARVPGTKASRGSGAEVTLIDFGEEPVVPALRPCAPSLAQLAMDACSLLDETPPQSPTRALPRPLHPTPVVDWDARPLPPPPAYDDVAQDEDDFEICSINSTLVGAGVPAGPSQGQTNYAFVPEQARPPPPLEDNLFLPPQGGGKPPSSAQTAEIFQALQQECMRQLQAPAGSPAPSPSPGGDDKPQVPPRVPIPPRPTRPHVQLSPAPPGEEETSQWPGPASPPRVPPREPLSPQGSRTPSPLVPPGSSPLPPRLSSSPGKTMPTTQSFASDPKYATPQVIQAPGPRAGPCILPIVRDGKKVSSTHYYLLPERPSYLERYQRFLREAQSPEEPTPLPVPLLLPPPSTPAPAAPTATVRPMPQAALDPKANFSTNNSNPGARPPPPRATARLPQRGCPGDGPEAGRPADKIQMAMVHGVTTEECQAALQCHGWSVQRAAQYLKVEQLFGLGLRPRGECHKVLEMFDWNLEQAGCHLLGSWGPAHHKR
Ribosomal protein S6 kinase beta-1 (Homo sapiens), sequence (P23443 whole entry, looked up): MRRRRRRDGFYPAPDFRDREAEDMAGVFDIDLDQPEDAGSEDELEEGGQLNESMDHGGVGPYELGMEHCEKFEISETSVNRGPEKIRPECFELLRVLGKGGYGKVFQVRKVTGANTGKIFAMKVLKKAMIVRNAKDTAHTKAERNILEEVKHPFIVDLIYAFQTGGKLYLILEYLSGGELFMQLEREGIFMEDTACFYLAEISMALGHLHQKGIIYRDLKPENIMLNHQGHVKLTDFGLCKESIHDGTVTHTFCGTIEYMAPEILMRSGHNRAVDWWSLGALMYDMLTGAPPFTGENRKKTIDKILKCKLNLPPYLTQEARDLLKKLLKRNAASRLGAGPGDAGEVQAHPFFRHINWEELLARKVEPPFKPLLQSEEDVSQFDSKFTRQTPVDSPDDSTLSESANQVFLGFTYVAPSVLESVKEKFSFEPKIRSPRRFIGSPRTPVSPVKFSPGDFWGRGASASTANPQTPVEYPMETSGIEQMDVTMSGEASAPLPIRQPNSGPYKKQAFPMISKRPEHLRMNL
Serine/threonine-protein kinase Nek6 (Homo sapiens), sequence (Q9HC98 whole entry): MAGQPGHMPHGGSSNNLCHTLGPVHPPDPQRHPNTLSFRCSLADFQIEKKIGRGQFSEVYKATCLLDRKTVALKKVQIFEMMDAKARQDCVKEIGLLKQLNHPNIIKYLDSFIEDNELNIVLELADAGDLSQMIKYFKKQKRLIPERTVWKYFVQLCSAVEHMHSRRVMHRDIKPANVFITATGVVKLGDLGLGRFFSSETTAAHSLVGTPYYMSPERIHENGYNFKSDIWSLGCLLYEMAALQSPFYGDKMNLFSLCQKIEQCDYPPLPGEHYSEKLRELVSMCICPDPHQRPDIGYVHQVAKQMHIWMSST
Serine/threonine-protein kinase Nek7 (Homo sapiens), sequence (Q8TDX7 whole entry, looked up): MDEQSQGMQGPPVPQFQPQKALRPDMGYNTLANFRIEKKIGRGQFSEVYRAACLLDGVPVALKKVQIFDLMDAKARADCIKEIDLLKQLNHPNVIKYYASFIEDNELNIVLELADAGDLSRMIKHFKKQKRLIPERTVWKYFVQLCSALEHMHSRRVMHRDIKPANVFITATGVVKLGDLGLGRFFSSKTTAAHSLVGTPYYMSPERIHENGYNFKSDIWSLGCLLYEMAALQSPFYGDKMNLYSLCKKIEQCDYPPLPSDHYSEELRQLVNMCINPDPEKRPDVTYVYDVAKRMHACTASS

As for `O=C1Nc2ccc(Cl)cc2/C1=C/c1cc(Cl)c(O)c(Cl)c1`, the residual activity in [1] was 60%; in assay [2], 40%; in assay [3], 47%; in [4], 15%; in assay [5], 97%; in assay [6], 75%. Moreover, the residual activity is 91% in [7]; 68% in [8]; 73% in assay [9]; 62% in assay [10]; 29% in assay [11]; 48% in assay [12]. Also, the values for the residual activity in [13] and in assay [14] were 7% and 68%, respectively.
As for `COc1cc2nccc(Oc3ccc(NC(=O)Nc4cc(C)on4)c(Cl)c3)c2cc1OC`, the residual activity in [1] was 76%; in [2], 53%; in [15], 98% (inactive); in assay [16], 103% (inactive); in assay [3], 77%; in [4] it was 42%. Besides, the residual activity came out at 82% in [9]; 52% in assay [10]; 104% in assay [17]; 54% in [18]; 62% in assay [11]; 20% in assay [12]. For the same compound, in [13], the residual activity came out at 6%.
Turning to `N#C/C(=C1/Nc2ccccc2S1)c1ccnc(NCCc2cccnc2)n1`, the residual activity in [1] is 72%; in assay [2], 39%; in assay [19] it was 119% (inactive); in assay [9], 84%; in assay [10], 72%; in [13], 12%. Also, the residual activity in assay [14] stood at 64%.
As to `O=c1cc(N2CCOCC2)oc2c1ccc1ccccc12`, the residual activity is 74% in [1]; 41% in [2]; 100% (inactive) in assay [19]; 106% in assay [20]; 103% (inactive) in assay [15]; 95% (inactive) in assay [16]. Moreover, the residual activity in [3] was 108%; in assay [4], 80%; in assay [5], 97%; in [6], 89%; in [7] it was 94%; in [8], 94%. The residual activity in assay [9] came out at 94%; in assay [10], 81%; in [18], 94%; in assay [11] it was 88%; in assay [12], 90%; in assay [13], 77%. Besides, in assay [14], the residual activity worked out at 81%.
For `O=C(NC(NC(=S)Nc1ccc(F)c([N+](=O)[O-])c1)C(Cl)(Cl)Cl)C(c1ccccc1)c1ccccc1` (configuration not stated), the residual activity in assay [1] is 141%; in assay [2], 99%; in assay [16] it was 96% (inactive); in assay [3] it was 103%; in assay [4], 101%; in [7], 100%. Moreover, the residual activity in assay [8] was determined as 97%; in [10], 66%; in assay [18] it was 61%; in assay [11], 75%; in assay [12], 100%; in assay [13], 78%. For the same compound, in assay [14], the residual activity was 81%.
For `Oc1cccc(-c2nc(N3CCOCC3)c3oc4ncccc4c3n2)c1`, the residual activity in assay [1] is 68%; in assay [2], 84%; in [15] it was 100% (inactive); in assay [16] it was 96% (inactive); in assay [7] it was 100%; in assay [8], 93%. Moreover, the residual activity in [9] was found to be 84%; in assay [10] it was 84%; in assay [17] it was 100%; in assay [18], 78%; in [12] it was 78%; in assay [13], 69%.
With `Nc1n[nH]c2nc3ccccc3nc12`, the residual activity in assay [1] was 78%; in assay [2], 47%; in assay [3], 97%; in [4], 91%; in assay [7], 94%; in [8] it was 85%. Besides, the residual activity is 90% in assay [9]; 70% in assay [10]; 84% in assay [17]; 84% in assay [18]; 68% in assay [12]; 40% in assay [13]. In addition, the residual activity in [14] turned out to be 67%.
In the case of `O=C1Nc2ccccc2/C1=C\c1c(Cl)[nH]c2ccccc12`, the residual activity is 87% in assay [1]; 54% in [2]; 142% (inactive) in assay [16]; 73% in assay [4]; 85% in assay [18]; 67% in assay [11]. Moreover, the residual activity in assay [12] came out at 84%; in assay [13] it was 48%; in assay [14], 81%.
Consider `O=C1NC(=O)c2c1c1c3ccccc3[nH]c1n1cncc21`, for which the residual activity in [1] is 68%; in assay [2], 28%; in [19], 98% (inactive); in assay [20], 90%; in assay [15], 100% (inactive); in assay [16], 86% (inactive). The residual activity turned out to be 89% in [3]; 72% in [4]; 98% in [5]; 89% in assay [6]; 81% in assay [7]; 82% in assay [8]. Further, the residual activity in assay [10] came out at 91%; in assay [17], 98%; in assay [18], 73%; in assay [11], 26%; in assay [12] it was 38%; in [13], 23%. The residual activity in assay [14] was found to be 77%.
Turning to `O=C1Cc2c([nH]c3ccc([N+](=O)[O-])cc23)-c2ccccc2N1`, the residual activity is 106% in [1]; 103% in assay [2]; 115% (inactive) in assay [19]; 118% in assay [20]; 106% (inactive) in assay [15]; 104% (inactive) in assay [16]. The residual activity in assay [5] was found to be 43%; in assay [6], 30%; in assay [7] it was 22%; in assay [8], 21%; in assay [9] it was 24%; in assay [10], 25%. The residual activity in [17] amounted to 61%; in assay [18], 41%; in assay [12], 44%; in [13], 24%.
For the compound `O=C(c1ccccc1)c1ccc(N2CCOCC2)cc1O`, the residual activity is 77% in assay [1]; 53% in assay [2]; 92% (inactive) in [19]; 116% (inactive) in [15]; 63% in assay [4]; 92% in assay [9]. The residual activity in assay [10] is 114%; in assay [17], 82%; in assay [18] it was 85%; in assay [11] it was 78%; in assay [12] it was 94%; in assay [13], 72%. For the same compound, the residual activity in assay [14] amounted to 78%.
For the compound `Nc1ncnc2[nH]nc(Nc3ccc(F)cc3)c12`, the residual activity in assay [1] was 91%; in assay [2] it was 61%; in [19], 118% (inactive); in assay [20], 106%; in [15] it was 100% (inactive); in [16], 96% (inactive). Moreover, the residual activity in assay [3] was 93%; in assay [4], 55%; in assay [5], 106%; in assay [6], 109%; in assay [7] it was 111%; in assay [9], 104%. For the same compound, the residual activity in assay [10] is 97%; in assay [17], 102%; in assay [18], 81%; in [11], 62%; in [12], 60%; in assay [13], 17%. Moreover, the residual activity in [14] is 82%.
Consider `Nc1ncnc2c1cnn2-c1ccccc1`, for which the residual activity was 84% in assay [1]; 63% in assay [2]; 99% (inactive) in assay [19]; 87% (inactive) in [15]; 85% (inactive) in assay [16]; 88% in [3]. Besides, the residual activity in assay [4] stood at 80%; in [6], 97%; in assay [9] it was 92%; in [17], 92%; in [18] it was 86%; in assay [11], 92%. The residual activity in assay [12] is 91%; in assay [13], 61%; in assay [14], 79%.

These data come from ChEMBL document CHEMBL2218924, “A broad activity screen in support of a chemogenomic map for kinase signalling research and drug discovery” (Biochem J, 2013).
